Values joined by “and” are separate entries in the source; they are usually repeats but may differ in a detail not shown here. Equal entries are not always repeated. Structures can show the parent of a compound that is named as a salt.
How the values were obtained:
Assay in all cases: cell viability relative to vehicle control; higher = less cytotoxic
Details in all cases: 10 µM
K562 = system: K562
In short: (§1)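 Each screen used CRISPR-edited mutant and wild-type clones from four leukaemia lines. Compounds were acoustically dispensed at a single 10 µM dose, and CellTiter-Glo luminescence was read after 48 h with the supernatant first removed. Viability was analysed in Genedata Screener and given as percent of the on-plate vehicle control.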

MARIMO = system: MARIMO
In short: as §1

MOLM14 = system: MOLM14
In short: as §1

OCI-AML2 = system: OCI-AML2
In short: as §1

| Compound | cell viability (K562; SRSF2 genotype: SRSF2 P95H/wt) | cell viability (K562; SRSF2 genotype: SRSF2 wt/wt) [%] | cell viability (MARIMO; SRSF2 genotype: SRSF2 P95H/wt) [%] | cell viability (MARIMO; SRSF2 genotype: SRSF2 wt/wt) [%] | cell viability (MOLM14; SRSF2 genotype: SRSF2 P95H/wt) [%] | cell viability (MOLM14; SRSF2 genotype: SRSF2 wt/wt) [%] | cell viability (OCI-AML2; SRSF2 genotype: P95H/wt) [%] | cell viability (OCI-AML2; SRSF2 genotype: wt/wt) [%] |
| --- | --- | --- | --- | --- | --- | --- | --- | --- |
| Cc1noc(NS(=O)(=O)c2ccc(N)cc2)c1C [Sulfisoxazole] | 106% and 97.9% | 107 | 98.5 | 104 | 97.6 | 103 | 98.5 | 104 |
| CN1C(C(=O)Nc2ccccn2)=C(O)c2sc(Cl)cc2S1(=O)=O [Lornoxicam (Xefo)] | 94.3% and 91.8% | 87.5 | 87.2 | 95.8 | 91 | 87.8 | 92.8 | 94.5 |
| CS(=O)(=O)c1ccc(C(=O)Nc2ccc(Cl)c(-c3ccccn3)c2)c(Cl)c1 [Vismodegib (GDC-0449)] | 93.4% and 96.9% | 96.7 | 101 | 104 | 103 | 104 | 96 | 92.9 |
| O=C(Nc1ccncc1)c1cc([N+](=O)[O-])ccc1Cl | 102% and 101% | 91.5 | 106 | 102 | 70.5 | 106 | 83.2 | 73.9 |
| CC1=C(C/C=C(\C)CCC[C@H](C)CCC[C@H](C)CCCC(C)C)C(=O)c2ccccc2C1=O [Vitamin K1] | 101% and 88.9% | 93.7 | 92.4 | 107 | 88.2 | 98 | 90.7 | 106 |
| Cc1cc(-c2ccc(CC(=O)Nc3ccc(-c4cccnc4)cc3)cc2)ccn1 | 77% and 83% | 86.9 | 81.5 | 86.3 | 103 | 102 | 74 | 78.9 |
| Nc1nc(Cl)nc2c1ncn2[C@@H]1O[C@H](CO)[C@@H](O)[C@@H]1F [Clofarabine] | 96.7% and 113% | 105 | 11.5 | 8.77 | 2.95 | 0.83 | 5.47 | 4.64 |
| O=C1N=C(O)NC1(c1ccccc1)c1ccccc1 [Phenytoin sodium (Dilantin)] | 98% and 104% | 96.8 | 104 | 103 | 97.7 | 102 | 103 | 94 |
| Oc1ccc(OCc2ccccc2)cc1 [Monobenzone (Benoquin)] | 89.5% and 92.4% | 83.9 | 53.8 | 73 | 27.1 | 11.3 | 32.5 | 47.3 |
| CCOC(=O)[C@H](CCc1ccccc1)N[C@@H](C)C(=O)N1Cc2ccccc2C[C@H]1C(=O)O [Quinapril hydrochloride (Accupril)] | 97.3% and 108% | 106 | 102 | 106 | 104 | 103 | 107 | 104 |
| CNC[C@H](O)[C@@H](O)[C@H](O)[C@H](O)CO [Meglumine] | 108% and 107% | 107 | 108 | 106 | 101 | 107 | 112 | 109 |
| COc1cc(N2CCN(C)CC2)ccc1Nc1ncc2c(n1)N(C)c1ccccc1C(=O)N2 | 83.4% and 82.7% | 78.9 | 97.7 | 90.1 | 78.1 | 91.3 | 83.3 | 73.2 |
| C[C@@H]1O[C@@H](OC[C@H]2O[C@@H](Oc3c(-c4ccc(O)c(O)c4)oc4cc(O)cc(O)c4c3=O)[C@H](O)[C@@H](O)[C@@H]2O)[C@H](O)[C@H](O)[C@H]1O [Rutin (Rutoside)] | 106% and 105% | 109 | 108 | 106 | 105 | 103 | 105 | 115 |
| O=C(O)[C@H]1O[C@@H](Oc2cc3oc(-c4ccccc4)cc(=O)c3c(O)c2O)[C@H](O)[C@@H](O)[C@@H]1O [Baicalin] | 98.7% and 105% | 109 | 101 | 97.8 | 98.7 | 107 | 99.9 | 95.3 |
| O=C(C[S+]([O-])Cc1ccco1)NC/C=C\COc1cc(CN2CCCCC2)ccn1 (stereo not drawn) [Lafutidine] | 104% and 105% | 102 | 104 | 104 | 96.9 | 101 | 105 | 108 |
| Nc1ncnc2c1c(-c1cccc(OCc3ccccc3)c1)cn2C1CC(CN2CCCC2)C1 (stereo not drawn) | 85.5% and 90.3% | 88.4 | 47.1 | 40.6 | 39.4 | 55.1 | 35.1 | 41.8 |
| CCCN[C@H]1CCc2nc(N)sc2C1 [Pramipexole dihydrochloride monohydrate] | 102% and 83.9% | 83 | 78.1 | 85.2 | 66.5 | 74.9 | 88.2 | 78.2 |
| CC(C)Cc1ccc([C@@H](C)C(=O)NS(C)(=O)=O)cc1 [Reparixin (Repertaxin)] | 102% and 97.5% | 98.4 | 97.6 | 99.2 | 95.7 | 98.4 | 93.3 | 105 |
| Nc1nc(NCCNc2ncc(-n3ccnc3)c(-c3ccc(Cl)cc3Cl)n2)ccc1[N+](=O)[O-] | 110% and 106% | 99.1 | 125 | 132 | 109 | 115 | 131 | 148 |
| O=C1CN2Cc3c(ccc(Cl)c3Cl)N=C2N1 [Anagrelide hydrochloride] | 94.6% and 89.8% | 108 | 84.1 | 96.4 | 83.4 | 93.4 | 101 | 110 |
| CCC(=O)NS(=O)(=O)c1ccc(-c2c(-c3ccccc3)noc2C)cc1 [Parecoxib Sodium] | 102% and 91.9% | 100 | 101 | 104 | 93.4 | 104 | 92.3 | 97.3 |

Reference: the supplement of paper PMC10981050
